Experimental findings from PubChem BioAssay are described below.

A short description of the experiment: small-molecule microarray binders of probe aShh, primary screen, biochemical, biotinylated probe, 635/667 nm fluorescence (AID 1114).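 Note: probe is biotin-labelled aShh protein from a stem cell growth factor screen; measures binding of labelled protein to compounds printed on the slide; score merges feature fluorescence at 667 nm with signal-to-noise.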 The following applies: higher = more signal.
On to `CO[C@H]1O[C@H](CO)[C@@H](OC(=O)Nc2ccc3c(c2)OCO3)[C@H](OC(=O)Nc2ccc3c(c2)OCO3)[C@@H]1OC(=O)Nc1ccc2c(c1)OCO2`, for which the composite z-score came out at 0.313.
Next, `CCOC(=O)C[C@H]1[C@H](OC(=O)c2ccccc2-c2ccccc2)[C@@H](NC(=O)c2ccc3ccccc3c2)c2cc(OCCCO)ccc2N1C(=O)c1ccccc1`: -0.291.
Next, `CC(C)[Si]1(C(C)C)OCc2cc(-c3ccc(-c4ccc(Cl)c(Cl)c4)o3)nc(-c3ccccc3)c21`: 0.0121; `COc1ccc([C@H]2OC[C@@H]3C[C@H](Cc4ccccc4)C(=O)N32)cc1`: 0.111; `COC(=O)C(CC#Cc1ccc2c(c1)[C@]1(C(=O)N2)[C@H](c2ccc(O)cc2)N2[C@H](c3ccccc3)[C@H](c3ccccc3)OC(=O)[C@H]2[C@@H]1C(=O)NC[C@H](O)c1ccccc1)C(=O)OC`: -0.0709.
Under `CC(=O)N1CC2(CC2)CC1c1ccccc1` (stereo not given) stands -0.227.
`COc1ccc([Si](C)(C)[C@@H]2[C@@H](CC(=O)N3CCC[C@H]3CO)O[C@]3(C(=O)N(Cc4cccc(N5C(=O)COc6ccccc65)c4)c4ccccc43)[C@H]2C)cc1`: the composite z-score was 0.131.
Next, `O=c1cccc(-c2ccc([N+](=O)[O-])cc2)o1`: 0.199.
Next, `N[C@@H](Cc1ccccc1)C(=O)NCc1cn(Cc2ccccc2)nn1`: -0.0904; `O=C1C2C=CC(C(O)c3cccc(O)c3)N(Nc3ccc([N+](=O)[O-])cc3)C2C(=O)N1c1ccccc1` (stereo not given): 0.0022.
Compound `CC(C)c1ccc(NN2C(C(O)c3ccc(F)cc3)C=CC3C(=O)N(c4ccccc4)C(=O)C32)cc1` (stereo not given) registered a composite z-score of 0.246.
As for `C=CC[C@@H](OC(=O)Nc1ccc(SC)cc1)c1ccc(O)c(F)c1`, the composite z-score came to 0.42.
The compound `COc1cc2c(cc1O)C(C1CC1)N(C)CC2` (stereo not given) yielded a composite z-score of -0.24.
In turn, `O=C1CS(=O)(=O)C(c2cccc([N+](=O)[O-])c2)N1c1ccccc1` (stereo not given) had a composite z-score of 0.122.
For the compound `COC(=O)[C@@H]1N=C(c2ccc(OCCCO)cc2)O[C@@H]1c1ccccc1`, the composite z-score was -0.0709.
Under `O=C1NC(=O)C2C1C=CC(C(O)c1ccco1)N2Nc1ccc(Cl)cc1Cl` (stereo not given) stands 0.111; under `COc1ccc([Si](C)(C)[C@@H]2[C@@H](CCO)O[C@]3(C(=O)N(Cc4cccc(NC(=O)[C@H](C)O)c4)c4ccccc43)[C@H]2C)cc1`, 0.223; under `CCCN1C(=O)[C@]2(Cc3ccccc31)N=C(c1ccc(OCCCO)cc1)O[C@@H]2c1ccccc1`, 1.17.
Under `CN(C)C(=O)[C@@]1(Cc2ccccc2)N=C(c2ccc(OCCCO)cc2)O[C@H]1c1ccccc1` stands 0.0654.
`COCCOC(=O)N1C(=O)[C@@]2(c3cc(C#CC4(O)CCCCCC4)ccc31)[C@H](c1ccc(O)cc1)N1[C@H](c3ccccc3)[C@H](c3ccccc3)OC(=O)[C@H]1[C@@H]2C(=O)N1CCN(c2ncccn2)CC1` gave a composite z-score of 0.679.
Take `COc1ccc(CCNC(=O)[C@@]2(Cc3ccccc3I)c3ccccc3C(=O)N(C3CCCCC3)[C@H]2c2ccc(CO)cc2)cc1`: the composite z-score is -0.0626.
Under `CCOC(=O)C=Cc1cccc(C)c1O` stands -0.0769; under `C=CCC(OC(C)=O)[C@@H]1[C@@H](N(Cc2ccc(-c3cccc(C(F)(F)F)c3)o2)C(=O)Cc2ccc(OC)cc2)c2cc(OCCCO)ccc2N1C(=O)c1ccc(-c2ccccc2)cc1` (stereo not given in full), -0.0793; under `O=C1[C@H]2C=C(I)[C@H](C[C@@H]2OCCOCCO)[C@@]12CO2`, -0.243.
Under `C#Cc1cc2ccccc2oc1=O` stands 0.541.
As to `O=C(Cc1ccccc1)[C@H]1C2C=CCCC(c3ccccc3)=C2CN1Cc1ccccc1` (stereo not given in full), the composite z-score is -0.124.
Under `O=C1O[C@@H](c2ccccc2)[C@@H](c2ccccc2)N2[C@@H](c3ccc(OCCO)cc3)[C@]3(C(=O)Nc4ccc(C#CC5=CCCCC5)cc43)[C@@H](C(=O)NC[C@H](O)c3ccccc3)[C@H]12` stands -0.398.
In turn, `COc1cc2c(cc1O)C(C1CC1)N(Cc1cccc(OC(F)(F)F)c1)CC2` (stereo not given) returned a composite z-score of -0.0793.
Under `[N-]=[N+]=NCc1ccccc1[C@@H]1OC(c2ccc(OCCCO)cc2)=N[C@]1(CCS(=O)(=O)c1ccccc1)C(=O)O` stands 0.0469; under `[N-]=[N+]=NCc1ccccc1[C@H]1OC(c2ccc(OCCCO)cc2)=N[C@@]1(Cc1ccccc1N=[N+]=[N-])C(=O)NCC(O)CO` (stereo not given in full), 0.28.
For the compound `COCCOC(=O)N1C(=O)[C@@]2(c3ccccc31)[C@H](C(=O)NC[C@H](O)c1ccccc1)[C@H]1C(=O)O[C@H](c3ccccc3)[C@H](c3ccccc3)N1[C@@H]2c1ccc(O)cc1`, the composite z-score is 0.209.
Regarding `O=C1OCCC/C=C\[C@H]2OC34C=CCN(c5ccc6ccccc6c5)C(=O)[C@H]3N(CCO)C(=O)[C@@H]4C12` (stereo not given in full), the composite z-score is -0.0533.
Next, `CCOC(=O)C[C@H]1[C@H](OC(=O)Cc2ccc3c(c2)OCO3)[C@@H](NC(=O)c2ccc3ccccc3n2)c2cc(OCCCO)ccc2N1C(=O)c1ccc2ccccc2n1`: 0.0048; `CC[C@@H]1C=C(C(=O)O)[C@H](c2ccccc2)N1S(=O)(=O)c1ccc(C)cc1`: 0.162; `CC(C)N1C(=O)C[C@@](C(=O)O)(c2ccc([N+](=O)[O-])cc2)[C@H]1c1ccc(CO)cc1`: -0.153.
